Drawing on PubChem BioAssay (NCI), this text covers growth for 14 molecules.

What all share (test): NCI-60 one-dose screen, 48 h (100 = growth as untreated, 0 = no growth, -100 = all killed)
Common to all, as to settings: 10 µM unless noted

In assay [1] the test system is SR leukemia.
In assay [2] the test system is RPMI-8226 leukemia.
Assay [3] concerns OVCAR-8 ovarian.
Assay [4] has as its system OVCAR-5 ovarian.
For assay [5], the system named is OVCAR-4 ovarian.
Assay [6] has as its system SK-OV-3 ovarian.
The test system of assay [7] is IGROV1 ovarian.
Assay [8] concerns OVCAR-3 ovarian.
Assay [9] relates to NCI/ADR-RES ovarian.
In assay [10] the test system is HS 578T breast.

About 83,000 compounds went through this panel and 20% of them were active in at least one assay; those are over-represented in the sample as a whole.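 Percent growth is the endpoint: 0 to 100 indicates growth inhibition (40 means 60% inhibition), 0 means no net growth, and negative values indicate cell death.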 Unmarked numbers belong to inactive results. The source made the active and inactive calls. How the source made its calls: active means growth percent below 10; inactive means the rest.

Regarding `COc1ccc(OC)c(CCn2cncc2-c2c[nH]c3ccccc23)c1`, the growth in assay [1] was 60.1%; in assay [2] it was 45.6%; in assay [3], 89.4%; in assay [4] it was 94.4%; in [5], 44.6%; in [6] it was 72.9%. Moreover, the growth in assay [7] was 44%; in assay [8] it was 57%; in [9], 71.1%.

`c1ccc(Cn2cnc3ccc(-c4nc(-c5ccc6c(c5)ncn6C5CCCCC5)cn5ccnc45)cc32)cc1`: the growth in [1] was 5.45% (active); in assay [2] it was -41.2% (active); in [3] it was 2.45% (active); in assay [4], -29% (active); in assay [5], 16.8%; in assay [6], -22.2% (active). Also, the growth in assay [7] is 5.81% (active); in [10], 0.386% (active); in assay [9], 0.531% (active).

As for `O=C1c2cccc3c(-c4ccc5c(c4)ncn5C4CCCCC4)ccc(c23)C(=O)N1CCO`, the growth in [1] is 84.7%; in assay [2] it was 66.3%; in assay [3] it was 83.2%; in [4], 110%; in [5] it was 86%; in [6] it was 109%. In addition, the growth in assay [7] was 96.2%; in assay [10], 94.7%; in [9] it was 89.1%.

Take `CCCOC(=O)N[C@H]1CCc2c(Cl)c(OC)c(OC)c(OC)c2-c2ccc(SC)c(=O)cc21`: the growth in assay [1] was 4.56% (active); in [2], -2.97% (active); in assay [3] it was 21.6%; in assay [4], 44.7%; in [5] it was 36.3%; in [6], 38.3%. Besides, the growth was 11.7% in assay [7], 9.75% (active) in assay [10] and 13.6% in assay [9].

In the case of `Cn1ccnc1C(=O)/C=C/c1ccc(CC(=O)NC2CCCCC2)cc1`, the growth is 24.8% in assay [1]; 20.3% in [2]; 62.4% in assay [3]; 96.8% in [4]; 58.6% in assay [5]; 92.9% in [6]. Moreover, the growth in assay [7] is 60.4%; in [10], 86.1%; in assay [9] it was 75.9%.

For `Cc1cccc(-c2cn3ccnc3c(-c3ccc4ncn(Cc5ccccc5)c4c3)n2)c1`, the growth was 89% in assay [1]; 62.5% in assay [2]; 88.5% in assay [3]; 93.4% in assay [4]; 80.7% in [5]; 102% in assay [6]. Moreover, the growth in [7] was 90.5%; in [8], 86%; in assay [10] it was 91.5%; in assay [9], 87.9%.

For the molecule `Nc1n[nH]c2cccc(C#Cc3cccc(C(=O)Nc4cccc(C(F)(F)F)c4)c3)c12`, the growth is 72% in assay [1]; 58.9% in assay [2]; 76.3% in assay [3]; 57.6% in assay [4]; 66.2% in [5]; 59.6% in assay [6]. Besides, the growth in assay [7] was 30.3%; in assay [10], 40.5%; in assay [9] it was 80.6%.

Take `C=C(C)[C@@H]1CC[C@]2(C(=O)N3CCN(C)CC3)CC[C@]3(C)[C@H](CC[C@@H]4[C@@]5(C)C/C(=C/c6ccncc6)C(=O)C(C)(C)[C@@H]5CC[C@]43C)[C@@H]12`: the growth was 9.44% (active) in [1]; 20.7% in assay [2]; 49.1% in assay [3]; 88.8% in [4]; 53% in assay [5]; 88.8% in [6]. Moreover, the growth in assay [7] is 74.8%; in assay [10], 61.8%; in [9], 57.9%.

In the case of `OCc1cnccc1NCCCOc1ccccc1`, the growth is 99.9% in assay [1]; 100% in assay [2]; 102% in assay [3]; 113% in assay [4]; 102% in assay [5]; 114% in assay [6]. In addition, the growth in [7] was 110%; in assay [8], 107%; in assay [10] it was 98.7%; in [9], 102%.

Take `O=C1c2cccc3c(-c4ccc5c(c4)ncn5C4CCCCC4)ccc(c23)C(=O)N1c1nc2ccccc2s1`: the growth in assay [1] is 81%; in assay [2], 75.6%; in assay [3], 98%; in assay [4], 102%; in [5], 79.1%; in assay [6] it was 95%. Moreover, the growth was 92.3% in assay [7], 92.9% in [10] and 91.3% in assay [9].

For the molecule `COc1cc2oc(-c3cccc(C(=O)Nc4ccccc4)c3)cc(=O)c2c(O)c1OC`, the growth in assay [1] is 95.7%; in assay [2] it was 83.5%; in [3] it was 15.4%; in assay [4], 94.4%; in assay [5], -20.2% (active); in assay [6] it was 15%. Besides, the growth in assay [7] was 85.4%; in assay [8] it was 70.1%; in assay [10], 11.1%; in assay [9], 79.1%.

Turning to `O=C(CCN1CCCC1)Nc1ccc2c(NCc3ccccc3)c3ccccc3nc2c1`, the growth is -14.8% (active) in assay [1]; -35.3% (active) in assay [2]; 4.52% (active) in assay [3]; 14.8% in assay [4]; -13.8% (active) in assay [5]; -10.9% (active) in assay [6]. For the same molecule, the growth in assay [7] was 3.89% (active); in assay [10], -10.7% (active); in [9] it was 72.5%.

For `CC(C)(C)c1cc(C=O)cc(C(C)(C)C)c1O`, the growth was 101% in assay [1]; 72.7% in assay [2]; 94.1% in [3]; 108% in [4]; 98.7% in [5]; 110% in [6]. Besides, the growth in assay [7] was 106%; in [8], 101%; in [9], 98.8%.

`Cc1c(C(=O)NCCC(=O)NO)sc2ncnc(Nc3ccc(NC(=O)Nc4cccc(C(F)(F)F)c4)cc3)c12`: the growth in assay [1] is 101%; in assay [2], 102%; in assay [3], 102%; in assay [4], 104%; in assay [5] it was 105%; in assay [6] it was 115%. The growth was 102% in [7], 93.5% in assay [10] and 103% in [9].
